# Measurements: PubChem BioAssay (EPA / NIEHS)
# Records with an inconclusive call do not appear. Activity calls are given as the source filed them. How the source made its calls, unless noted: active means hit-call score of the fitted dose curve at least 0.9, where 1 is the maximum; inconclusive means response in the unintended direction; inactive means score below 0.9.
# Experiments:
# [1] = target: Retinoic acid receptor alpha (Homo sapiens) (UniProt P10276); experiment: ATG_DR5_RAR_CIS: Attagene CIS-FACTORIAL HepG2 Assay for human Retinoic Acid Receptor Alpha (RARE), DR5 submotif (AID 2282934; active means hit-call score of the fitted dose curve at least 0.9, where 1 is the maximum; inactive means score below 0.9); conditions: HepG2 Attagene cis-factorial RARE DR5 reporter, mRNA; actives raise or lower the signal
# Method in brief: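 Transient MRTU transfection of HepG2; 24 h compound treatment; TriZol RNA, oligo(dT) RT, PCR, FAM labelling, capillary electrophoresis. Bidirectional fit vs DMSO. Endogenous TF activity at DR5 RARE.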
# [2] = target: Nuclear receptor subfamily 1 group I member 3 (Homo sapiens) (UniProt Q14994); experiment: ATG_CAR_TRANS: Attagene TRANS-FACTORIAL HepG2 Assay for human Constitutive Androstane Receptor (CAR) (AID 2282969); conditions: HepG2 Attagene TRANS-FACTORIAL CAR reporter;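 further: activators raise reporter mRNA above DMSO so AC50 marks induction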
# Method in brief: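 Signal is reporter mRNA induction relative to DMSO, measured 24 h after dosing by RT-PCR with fluorescent primer extension and capillary electrophoresis. Human HepG2 liver cells carried transiently transfected chimeric NR-Gal4/GAL4-UAS reporter constructs.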
# [3] = ATG_M_19_TRANS: Attagene TRANS-FACTORIAL HepG2 Assay for M19 Transcription Factor (Internal Marker) (AID 2282974); conditions: HepG2 Attagene TRANS-FACTORIAL M19 internal marker reporter
# Method in brief: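 Background-control readout: after 24 h chemical exposure of transfected HepG2 carrying GAL4-driven reporter units, RNA was reverse-transcribed, amplified, fluorescently labeled and sized by capillary electrophoresis; gain-of-signal fit against DMSO.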
# [4] = target: Oxysterols receptor LXR-alpha (Homo sapiens) (UniProt Q13133); experiment: ATG_LXRa_TRANS: Attagene TRANS-FACTORIAL HepG2 Assay for human Liver X Receptor alpha (LXRa) (AID 2282980); conditions: HepG2 Attagene TRANS reporter, LXRa transactivation
# Method in brief: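 HepG2 cells were transiently transfected with multiplexed reporter units driven by chimeric LXRa–GAL4 fusion proteins, then dosed for 24 h. Reporter mRNA was quantified by RT-PCR, fluorescent labelling and capillary electrophoresis; gain of signal fitted against DMSO baseline.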
# [5] = target: Oxysterols receptor LXR-beta (Homo sapiens) (UniProt P55055); experiment: ATG_LXRb_TRANS: Attagene TRANS-FACTORIAL HepG2 Assay for human Liver X Receptor beta (LXRb) (AID 2282981); conditions: HepG2 Attagene TRANS GAL4-LXRb reporter, mRNA
# Method in brief: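 After 24 h chemical treatment of transfected HepG2 cells carrying exogenous NR-Gal4 chimeras, reporter mRNA was quantified by fluorescent RT-PCR and capillary electrophoresis; activity taken as increase over DMSO controls.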
# [6] = target: Hepatocyte nuclear factor 4-alpha (Homo sapiens) (UniProt P41235); experiment: ATG_HNF4a_TRANS: Attagene TRANS-FACTORIAL HepG2 Assay for human Hepatocyte Nuclear Factor 4 alpha (HNF4a) (AID 2282982); conditions: HepG2 HNF4a transactivation reporter, mRNA readout
# Method in brief: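 Activity of an exogenous HNF4a–Gal4 fusion scored as induced GAL4-UAS reporter transcripts after 24 h chemical exposure of transfected human HepG2 cells. Read-out via RT-PCR with 6-FAM labelling and capillary electrophoresis; rise over DMSO baseline.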
# [7] = target: human Peroxisome Proliferator-activated Receptor alpha (PPARa), PPARA (gene 5465) (UniProt Q07869); experiment: ATG_PPARa_TRANS: Attagene TRANS-FACTORIAL HepG2 Assay for human Peroxisome Proliferator-activated Receptor alpha (PPARa) (AID 2283001);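 on AC50: potency for gain of reporter signal over DMSO so agonist or activator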
# Method in brief: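 Reporter transcripts quantified by RT-PCR plus capillary electrophoresis after 24 h treatment, fitted upward relative to DMSO. Cells: human HepG2 transiently carrying multiple GAL4-UAS reporter units driven by NR-Gal4 chimeras.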
# [8] = target: human Peroxisome Proliferator-activated Receptor delta (PPARd), PPARD (gene 5467) (UniProt Q03181); experiment: ATG_PPARd_TRANS: Attagene TRANS-FACTORIAL HepG2 Assay for human Peroxisome Proliferator-activated Receptor delta (PPARd) (AID 2283002)
# Method in brief: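 Transient HepG2 transfection (multiple GAL4-UAS RTUs, chimeric receptor-Gal4); 24 h dosing; total RNA → oligo(dT) RT → PCR → 6-FAM primer extension → HpaI cut → CE. Positive direction vs DMSO.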
# [9] = target: human RAR-related Orphan Receptor beta (RORb), RORB (gene 6096) (UniProt Q92753); experiment: ATG_RORb_TRANS: Attagene TRANS-FACTORIAL HepG2 Assay for human RAR-related Orphan Receptor beta (RORb) (AID 2283010)
# Method in brief: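 Read-out is reporter mRNA induction, quantified by RT-PCR with fluorescent capillary electrophoresis, 24 h post-dose in transiently transfected HepG2 expressing exogenous NR-Gal4 chimera. Activity fitted upward versus DMSO.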
# [10] = target: human Retinoid X Receptor beta (RXRb), RXRB (gene 6257) (UniProt P28702); experiment: ATG_RXRb_TRANS: Attagene TRANS-FACTORIAL HepG2 Assay for human Retinoid X Receptor beta (RXRb) (AID 2283013)
# Method in brief: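 Readout is reporter transcript induction after 24 h dosing. It is measured by RT-PCR of total RNA followed by fluorescent capillary electrophoresis. HepG2 liver cells carry transfected multiple reporter units driven by an exogenous RXRb-Gal4 fusion; activity is relative to DMSO.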
# [11] = target: human Thyroid Receptor alpha (THRa1), THRA (gene 7067) (UniProt P10827); experiment: ATG_THRa1_TRANS: Attagene TRANS-FACTORIAL HepG2 Assay for human Thyroid Receptor alpha (THRa1) (AID 2283014)
# Method in brief: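 HepG2 cells transiently transfected with multiplexed GAL4-UAS reporter units for exogenous chimeric THRa1-Gal4; reporter mRNA measured 24 h after dosing by RT-PCR, 6-FAM labelling, HpaI digestion and capillary electrophoresis. Gain-of-signal fitted versus DMSO baseline.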
# [12] = target: human Vitamin D Receptor (VDR), VDR (gene 7421) (UniProt P11473); experiment: ATG_VDR_TRANS: Attagene TRANS-FACTORIAL HepG2 Assay for human Vitamin D Receptor (VDR) (AID 2283022)
# Method in brief: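 HepG2 cells were transiently transfected with multiple GAL4-UAS reporter units, so signal reflects exogenous chimeric receptor-Gal4 activity. After 24 h compound exposure, reporter mRNA was measured by RT-PCR, fluorescent labelling and capillary electrophoresis, fitted for gain of signal versus DMSO.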
# [13] = TOX21_p53_BLA_p2_viability: Viability Assessment in the Tox21 HCT-116 p53 Agonism Beta-lactamase Assay, Phase 2 (AID 2283591);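 further: compound exposure lasted 16 h at 37 °C; actives lower the ATP signal meaning cytotoxicity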
# Method in brief: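 Cytotoxicity readout: CellTiter-Glo ATP luminescence, 30 min at room temperature, after the beta-lactamase read. Cells were HCT116 exposed 16 h at 37C to compounds pin-transferred at 217-fold dilution from DMSO stocks.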
# [14] = TOX21_p53_BLA_p4_viability: Viability Assessment in the Tox21 HCT-116 p53 Agonism Beta-lactamase Assay, Phase 4 (AID 2283597);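 further: hits lower the luminescence signal meaning cytotoxicity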
# Method in brief: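 Cytotoxicity was inferred from loss of CellTiter-Glo luminescence. HCT116 cells had been dosed with compounds after 5 h plating, incubated 16 h at 37C and 5% CO2, and exposed to the CCF4-AM substrate for 2 h.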
# [15] = TOX21_p53_BLA_p5_viability: Viability Assessment in the Tox21 HCT-116 p53 Agonism Beta-lactamase Assay, Phase 5 (AID 2283600)
# Method in brief: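 Luciferase-coupled ATP quantitation of cells treated for 16 h (37C, 5% CO2) with test chemicals delivered in DMSO via a 217-fold dilution; 4000 cells/well; reagent incubated 30 min at room temperature before luminescence reading.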
# [16] = ACEA_ER_AUC_viability: ACEA Biosciences xCELLigence Real-Time Cell Analysis on Estrogen Receptor Agonism for Viability (AID 2283782);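 further: hit means loss of impedance signal meaning reduced cell growth or viability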
# Method in brief: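 Viability endpoint: reduced impedance area under the curve relative to DMSO, recorded by real-time electrode sensing over ~80 h of continuous exposure. Duplicate plates of T47D in hormone-depleted medium; eight concentrations, 1:4 dilutions, 100 uM maximum.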
# [17] = ATG_GAL4_TRANS: Attagene TRANS-FACTORIAL HepG2 Assay for GAL4 (Internal Marker) (AID 2282976); conditions: HepG2 Attagene TRANS GAL4 internal marker reporter
# Method in brief: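 HepG2 cells transiently transfected with multiplexed GAL4-UAS reporter constructs were dosed for 24 h. Reporter mRNA was measured by RT-PCR, 6-FAM primer extension, HpaI digestion and capillary electrophoresis, and gain of signal was fitted relative to DMSO.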
# [18] = target: Bile acid receptor (Homo sapiens) (UniProt Q96RI1); experiment: ATG_IR1_CIS: Attagene CIS-FACTORIAL HepG2 Assay for human Nuclear Receptor Subfamily 1 Group H Member 4 (NR1H4), IR1 submotif (AID 2282946; active means hit-call score of the fitted dose curve at least 0.9, where 1 is the maximum; inactive means score below 0.9); conditions: IR1 reporter transcription, actives raise or lower the signal
# Method in brief: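 HepG2 cells transiently transfected with multiplexed cis-element reporter units read endogenous transcription factor activity. After 24 h compound exposure, reporter mRNA was quantified by RT-PCR, fluorescent labelling, HpaI digestion and capillary electrophoresis; bidirectional fitting versus DMSO baseline.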
# [19] = TOX21_p53_BLA_p3_viability: Viability Assessment in the Tox21 HCT-116 p53 Agonism Beta-lactamase Assay, Phase 3 (AID 2283593);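 further: cells exposed to compound for 16 h before reading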
# Method in brief: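 Cellular ATP was quantified by CellTiter-Glo luminescence, read after 30 min at room temperature. Beforehand, HCT116 cells (4000/well) received compound 5 h post-seeding, 217-fold diluted from DMSO, then incubated 16 h at 37C.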
# [20] = CCTE_Harrill_HTTr_Apoptosis_MCF7: CCTE's 6-hour Apoptosis Assessment for the High-Throughput Transcriptomics (HTTr) Platform, in MCF-7 cells cultured in DMEM + 10% fetal bovine serum, Harrill Lab (AID 2284011; active means hit-call score of the fitted dose curve at least 0.9, where 1 is the maximum; inactive means score below 0.9)
# Method in brief: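 MCF-7 cells in DMEM + 10% fetal bovine serum were exposed to chemicals for 6 hours over an eight-point dilution series. Caspase-3/7 activation was imaged by high content imaging with CellEvent Caspase 3/7 Green; bidirectional fitting used DMSO as baseline.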
# Bile acid receptor (Homo sapiens), sequence (Q96RI1 whole entry, looked up): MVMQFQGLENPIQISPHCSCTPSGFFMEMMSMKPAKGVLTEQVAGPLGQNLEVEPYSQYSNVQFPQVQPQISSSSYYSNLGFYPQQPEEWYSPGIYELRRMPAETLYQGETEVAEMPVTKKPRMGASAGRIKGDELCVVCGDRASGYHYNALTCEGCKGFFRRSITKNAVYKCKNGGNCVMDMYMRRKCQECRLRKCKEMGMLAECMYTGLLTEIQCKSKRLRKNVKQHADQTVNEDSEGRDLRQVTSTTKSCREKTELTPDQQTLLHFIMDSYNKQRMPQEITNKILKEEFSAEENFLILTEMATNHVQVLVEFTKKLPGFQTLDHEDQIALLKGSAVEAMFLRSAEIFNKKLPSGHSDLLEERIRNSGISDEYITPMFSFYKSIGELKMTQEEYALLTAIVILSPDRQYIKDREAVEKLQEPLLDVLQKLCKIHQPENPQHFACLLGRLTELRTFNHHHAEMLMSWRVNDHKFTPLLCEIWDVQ
# human Thyroid Receptor alpha (THRa1), THRA (gene 7067), sequence (P10827 whole entry, looked up, the tested form may be a part): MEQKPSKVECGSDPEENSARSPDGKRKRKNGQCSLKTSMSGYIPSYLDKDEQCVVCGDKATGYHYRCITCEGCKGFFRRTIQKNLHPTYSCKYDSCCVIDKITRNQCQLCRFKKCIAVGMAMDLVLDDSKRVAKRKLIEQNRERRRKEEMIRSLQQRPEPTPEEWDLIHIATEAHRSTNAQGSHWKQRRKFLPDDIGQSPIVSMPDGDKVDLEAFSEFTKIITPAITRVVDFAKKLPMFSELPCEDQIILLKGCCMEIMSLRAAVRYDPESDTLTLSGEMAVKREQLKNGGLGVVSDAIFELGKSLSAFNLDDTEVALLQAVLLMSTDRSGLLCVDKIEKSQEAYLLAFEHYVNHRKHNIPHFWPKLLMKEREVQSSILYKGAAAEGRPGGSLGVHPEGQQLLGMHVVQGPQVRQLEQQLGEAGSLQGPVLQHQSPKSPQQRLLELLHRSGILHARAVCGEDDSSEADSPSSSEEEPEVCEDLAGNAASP
# human Peroxisome Proliferator-activated Receptor delta (PPARd), PPARD (gene 5467), sequence (Q03181 whole entry, looked up, the tested form may be a part): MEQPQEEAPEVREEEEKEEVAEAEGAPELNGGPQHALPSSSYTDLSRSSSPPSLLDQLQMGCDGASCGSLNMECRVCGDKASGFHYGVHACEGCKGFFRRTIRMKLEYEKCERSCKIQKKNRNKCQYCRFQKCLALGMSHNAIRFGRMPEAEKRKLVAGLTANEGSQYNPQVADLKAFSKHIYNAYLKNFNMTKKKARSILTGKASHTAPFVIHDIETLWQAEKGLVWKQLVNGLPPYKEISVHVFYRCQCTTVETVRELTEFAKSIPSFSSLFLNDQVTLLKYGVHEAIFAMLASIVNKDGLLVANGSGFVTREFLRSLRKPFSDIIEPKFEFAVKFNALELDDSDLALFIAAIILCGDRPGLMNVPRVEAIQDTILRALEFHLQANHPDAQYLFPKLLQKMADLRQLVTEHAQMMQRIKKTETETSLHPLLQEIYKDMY
# human Vitamin D Receptor (VDR), VDR (gene 7421), sequence (P11473 whole entry, looked up, the tested form may be a part): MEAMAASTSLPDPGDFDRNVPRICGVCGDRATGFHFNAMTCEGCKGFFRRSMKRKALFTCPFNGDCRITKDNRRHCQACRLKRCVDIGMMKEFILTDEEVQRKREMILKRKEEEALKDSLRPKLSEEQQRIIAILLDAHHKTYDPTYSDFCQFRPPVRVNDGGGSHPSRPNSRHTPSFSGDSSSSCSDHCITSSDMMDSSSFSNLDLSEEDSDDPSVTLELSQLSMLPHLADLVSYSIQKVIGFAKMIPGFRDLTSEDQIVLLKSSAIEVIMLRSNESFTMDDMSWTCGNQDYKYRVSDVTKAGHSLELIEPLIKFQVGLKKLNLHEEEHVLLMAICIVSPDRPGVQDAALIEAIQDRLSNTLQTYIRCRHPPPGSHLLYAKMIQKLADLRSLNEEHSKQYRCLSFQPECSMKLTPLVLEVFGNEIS
# human Retinoid X Receptor beta (RXRb), RXRB (gene 6257), sequence (P28702 whole entry, looked up, the tested form may be a part): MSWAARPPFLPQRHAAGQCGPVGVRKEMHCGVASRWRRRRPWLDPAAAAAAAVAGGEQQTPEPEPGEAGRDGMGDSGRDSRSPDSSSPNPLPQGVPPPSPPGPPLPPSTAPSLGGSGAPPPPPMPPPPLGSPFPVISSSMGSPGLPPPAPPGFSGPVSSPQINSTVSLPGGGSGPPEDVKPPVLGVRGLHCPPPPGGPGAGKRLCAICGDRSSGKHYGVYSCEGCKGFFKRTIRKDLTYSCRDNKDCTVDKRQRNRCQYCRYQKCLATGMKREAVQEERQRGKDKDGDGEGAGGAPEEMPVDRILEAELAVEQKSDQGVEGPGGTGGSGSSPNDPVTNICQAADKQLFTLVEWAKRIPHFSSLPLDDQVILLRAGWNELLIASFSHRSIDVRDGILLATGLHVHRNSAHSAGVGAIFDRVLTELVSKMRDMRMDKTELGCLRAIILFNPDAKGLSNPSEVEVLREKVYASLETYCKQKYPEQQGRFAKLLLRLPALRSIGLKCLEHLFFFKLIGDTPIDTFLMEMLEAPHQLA
# human RAR-related Orphan Receptor beta (RORb), RORB (gene 6096), sequence (Q92753 whole entry, looked up, the tested form may be a part): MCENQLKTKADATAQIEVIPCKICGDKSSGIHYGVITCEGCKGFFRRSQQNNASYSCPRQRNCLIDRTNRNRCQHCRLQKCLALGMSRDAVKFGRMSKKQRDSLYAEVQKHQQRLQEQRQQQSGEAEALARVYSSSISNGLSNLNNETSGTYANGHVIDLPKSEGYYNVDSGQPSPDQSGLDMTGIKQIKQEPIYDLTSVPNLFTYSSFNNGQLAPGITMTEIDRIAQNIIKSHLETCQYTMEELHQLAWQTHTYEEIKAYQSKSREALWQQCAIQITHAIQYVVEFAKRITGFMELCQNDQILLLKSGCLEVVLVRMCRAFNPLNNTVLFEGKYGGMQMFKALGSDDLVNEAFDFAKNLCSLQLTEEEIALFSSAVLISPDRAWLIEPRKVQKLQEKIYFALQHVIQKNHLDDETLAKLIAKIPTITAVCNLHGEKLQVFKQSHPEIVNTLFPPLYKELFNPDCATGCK
# Nuclear receptor subfamily 1 group I member 3 (Homo sapiens), sequence (Q14994 whole entry, looked up, the tested form may be a part): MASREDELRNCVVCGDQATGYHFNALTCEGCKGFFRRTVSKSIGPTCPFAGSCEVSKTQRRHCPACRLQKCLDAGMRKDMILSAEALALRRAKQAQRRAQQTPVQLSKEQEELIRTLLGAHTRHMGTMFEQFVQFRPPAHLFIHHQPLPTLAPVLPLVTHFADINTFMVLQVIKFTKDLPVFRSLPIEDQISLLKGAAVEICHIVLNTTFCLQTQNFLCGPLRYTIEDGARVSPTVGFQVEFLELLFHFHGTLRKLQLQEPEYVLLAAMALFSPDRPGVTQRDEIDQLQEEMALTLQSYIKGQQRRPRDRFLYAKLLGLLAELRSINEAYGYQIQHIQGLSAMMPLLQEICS
# Hepatocyte nuclear factor 4-alpha (Homo sapiens), sequence (P41235 whole entry, looked up, the tested form may be a part): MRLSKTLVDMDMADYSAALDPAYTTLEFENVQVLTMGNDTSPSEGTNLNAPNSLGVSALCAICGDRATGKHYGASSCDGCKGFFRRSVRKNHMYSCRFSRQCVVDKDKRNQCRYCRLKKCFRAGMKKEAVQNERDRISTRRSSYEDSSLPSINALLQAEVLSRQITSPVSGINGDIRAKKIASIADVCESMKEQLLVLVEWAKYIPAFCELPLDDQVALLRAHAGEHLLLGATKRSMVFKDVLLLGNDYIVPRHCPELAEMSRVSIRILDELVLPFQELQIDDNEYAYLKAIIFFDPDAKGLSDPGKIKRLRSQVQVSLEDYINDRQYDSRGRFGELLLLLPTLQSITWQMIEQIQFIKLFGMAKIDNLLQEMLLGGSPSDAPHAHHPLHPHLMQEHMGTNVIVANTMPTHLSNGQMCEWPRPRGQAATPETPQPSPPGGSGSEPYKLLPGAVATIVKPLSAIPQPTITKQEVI
# Oxysterols receptor LXR-alpha (Homo sapiens), sequence (Q13133 whole entry, looked up, the tested form may be a part): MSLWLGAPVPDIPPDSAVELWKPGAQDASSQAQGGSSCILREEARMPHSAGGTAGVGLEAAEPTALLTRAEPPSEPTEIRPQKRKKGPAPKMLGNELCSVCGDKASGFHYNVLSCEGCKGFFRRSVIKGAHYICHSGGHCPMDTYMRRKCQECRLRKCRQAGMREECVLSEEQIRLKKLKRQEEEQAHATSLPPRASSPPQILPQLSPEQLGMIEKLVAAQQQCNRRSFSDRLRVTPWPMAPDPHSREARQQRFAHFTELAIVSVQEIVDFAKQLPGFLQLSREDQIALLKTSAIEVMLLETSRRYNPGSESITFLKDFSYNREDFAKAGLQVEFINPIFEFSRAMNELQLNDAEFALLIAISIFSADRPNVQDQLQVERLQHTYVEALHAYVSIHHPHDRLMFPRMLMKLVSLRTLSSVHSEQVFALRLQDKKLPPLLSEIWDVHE
# Retinoic acid receptor alpha (Homo sapiens), sequence (P10276 whole entry, looked up): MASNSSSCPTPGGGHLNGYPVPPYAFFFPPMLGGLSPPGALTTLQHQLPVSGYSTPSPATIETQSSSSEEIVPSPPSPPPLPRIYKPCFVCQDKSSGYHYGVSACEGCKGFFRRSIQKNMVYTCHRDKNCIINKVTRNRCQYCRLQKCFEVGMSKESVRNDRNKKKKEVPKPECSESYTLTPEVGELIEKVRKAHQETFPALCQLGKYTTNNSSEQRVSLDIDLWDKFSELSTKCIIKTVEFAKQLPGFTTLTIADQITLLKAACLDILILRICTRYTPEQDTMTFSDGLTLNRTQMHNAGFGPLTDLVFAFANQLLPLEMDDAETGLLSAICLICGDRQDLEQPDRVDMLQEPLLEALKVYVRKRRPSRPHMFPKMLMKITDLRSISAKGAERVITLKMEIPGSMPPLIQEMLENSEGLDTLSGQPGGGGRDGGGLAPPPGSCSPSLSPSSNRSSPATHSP
smiles,measurement,setting,value
CCOP(=O)(OCC)OCC,outcome,[1],inactive
same,outcome,[2],inactive
same,outcome,[3],inactive
same,outcome,[4],inactive
same,outcome,[5],inactive
same,outcome,[6],inactive
same,outcome,[7],inactive
same,outcome,[8],inactive
same,outcome,[9],inactive
same,outcome,[10],inactive
same,outcome,[11],inactive
same,outcome,[12],inactive
same,outcome,[13],inactive
same,outcome,[14],inactive
same,outcome,[15],inactive
same,outcome,[16],inactive
CSc1nc(N=[N+]=[N-])nc(NC(C)C)n1,outcome,[3],inactive
same,outcome,[4],inactive
same,outcome,[5],inactive
same,outcome,[8],inactive
same,outcome,[10],inactive
same,outcome,[11],inactive
same,outcome,[12],inactive
same,outcome,[14],inactive
CCCCCCCCCCCCCCCC[N+](C)(C)C,outcome,[2],inactive
same,outcome,[17],inactive
same,outcome,[4],inactive
same,AC50,[6],27.6 µM (active)
same,AC50,[7],49.2 µM (active)
same,outcome,[8],inactive
same,outcome,[9],inactive
same,outcome,[10],inactive
same,outcome,[12],inactive
same,AC50,[16],10.9 µM (active)
CCCCCc1cc(O)cc(O)c1,AC50,[18],155 µM (active)
same,outcome,[6],inactive
same,outcome,[7],inactive
same,outcome,[8],inactive
same,outcome,[10],inactive
same,outcome,[11],inactive
same,outcome,[12],inactive
same,outcome,[14],inactive
C=CC(=O)OCCCCOC(=O)C=C,AC50,[18],65.8 µM (active)
same,outcome,[5],inactive
same,outcome,[6],inactive
same,outcome,[7],inactive
same,outcome,[8],inactive
same,outcome,[10],inactive
same,outcome,[12],inactive
same,AC50,[13],69.5 µM (active)
same,AC50,[16],24.2 µM (active)
O=C(CCN1CC1)OCC(CO)(COC(=O)CCN1CC1)COC(=O)CCN1CC1,outcome,[18],inactive
same,outcome,[17],inactive
same,outcome,[6],inactive
same,outcome,[9],inactive
same,outcome,[10],inactive
same,outcome,[19],inactive
same,outcome,[15],inactive
same,AC50,[16],63.1 µM (active)
CCC(C)c1cc(C(C)(C)C)cc(-n2nc3ccccc3n2)c1O (stereo not drawn),outcome,[18],inactive
same,outcome,[3],inactive
same,outcome,[6],inactive
same,AC50,[10],8.72 µM (active)
same,outcome,[11],inactive
same,outcome,[12],inactive
COC(=O)c1ccccc1S(=O)(=O)NC(=O)Nc1nc(C)cc(C)n1,outcome,[1],inactive
same,outcome,[3],inactive
same,outcome,[4],inactive
same,outcome,[7],inactive
same,outcome,[9],inactive
same,outcome,[10],inactive
same,outcome,[12],inactive
same,outcome,[16],inactive
same,outcome,[20],inactive
C=CCN(CC=C)C(=O)C(Cl)Cl,outcome,[2],inactive
same,outcome,[3],inactive
same,outcome,[17],inactive
same,outcome,[8],inactive
same,outcome,[13],inactive
same,outcome,[19],inactive
same,outcome,[14],inactive
same,outcome,[15],inactive
same,outcome,[16],inactive
same,outcome,[20],inactive
CC[N+](=O)[O-],outcome,[1],inactive
same,outcome,[2],inactive
same,outcome,[6],inactive
same,outcome,[7],inactive
same,outcome,[8],inactive
same,outcome,[10],inactive
same,outcome,[11],inactive
same,outcome,[12],inactive
same,outcome,[19],inactive
same,outcome,[15],inactive
CC1(C)C(=O)NC(=O)NC1=O,outcome,[3],inactive
same,outcome,[17],inactive
same,outcome,[6],inactive
same,outcome,[9],inactive
same,outcome,[10],inactive
same,outcome,[11],inactive
same,outcome,[13],inactive
same,outcome,[19],inactive
same,outcome,[14],inactive
same,outcome,[15],inactive
Cc1ccc(C)c2ccccc12,outcome,[18],inactive
same,outcome,[2],inactive
same,outcome,[3],inactive
same,outcome,[4],inactive
same,outcome,[5],inactive
same,outcome,[7],inactive
same,outcome,[8],inactive
same,outcome,[9],inactive
same,AC50,[10],83.3 µM (active)
same,outcome,[11],inactive
same,outcome,[16],inactive
CC(=O)C=Cc1ccccc1,outcome,[2],inactive
same,outcome,[3],inactive
same,outcome,[17],inactive
same,outcome,[4],inactive
same,outcome,[5],inactive
same,outcome,[6],inactive
same,AC50,[7],100 µM (active)
same,outcome,[8],inactive
same,outcome,[9],inactive
same,outcome,[10],inactive
same,outcome,[12],inactive
same,outcome,[16],inactive
same,outcome,[20],inactive
